From PubChem BioAssay AID799 (SRMLSC, 2007)
Among all 140,000 compounds or so, about 840 (0.6%) were called active.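 Rule for the calls: active = viability gain under doxorubicin at or above a set limit, the compound median plus 3 SD (cut at about 4.7% in these data); inactive = the rest.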 Shown is part of a subset that was picked to be rich in actives.

assay: protection of MRP-1-high cells against doxorubicin toxicity – H69AR cells, CellTiter-Glo, MRP-1 activator project, primary screen (AID 799); conditions: viability rescue, at 10 µM, stronger effect = higher value;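 note: MRP-1 overexpressing cells given doxorubicin 25 µM after compound pretreatment; 18-22 h compound pretreatment then 72 h with doxorubicin before readout; 0% = doxorubicin-only wells and 100% = vehicle-treated cells without doxorubicin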

| SMILES | viability increase |
| --- | --- |
| Cc1cccc(OCc2ccc(C(=O)Nc3ccc(F)cc3)cc2)c1 | 4.9% (active) |
| Cc1ccc(Oc2cc(NC(=O)CCCn3nc(C)c([N+](=O)[O-])c3C)cc([N+](=O)[O-])c2)cc1 | -2.6% (inactive) |
| Cc1cc(C(=O)N/N=C/c2cc([N+](=O)[O-])cc(C)c2O)n[nH]1 | 5.47% (active) |
| OC(COc1ccc2c(c1)CCC2)CN1CCN(c2cccc(Cl)c2)CC1 (stereo not drawn) | -3.05% (inactive) |
| O=C(Cn1nnc(-c2ccccc2)n1)N/N=C/c1ccc(-c2ccc(Cl)cc2)o1 | -1.7% (inactive) |
| CCn1c2ccccc2c2cc(NC(=O)COC(=O)c3ccccc3Br)ccc21 | -1.59% (inactive) |
| CCn1c(NC(=O)c2nn(C)cc2Br)nc2ccccc21 | -2.46% (inactive) |
| COc1ccc([N+](=O)[O-])cc1NC(=O)CCc1ccccc1 | -1.62% (inactive) |
| Cc1ccc(N2C(=O)C3C(c4ccccc4)(C2=O)C3(c2ccccc2)c2ccccc2)cc1 (stereo not drawn) | 5.37% (active) |
| CCCc1c(C)nc2c(Br)cccc2c1Cl | 0.38% (inactive) |
| O=C(N/N=C\c1ccc(-c2ccc(Cl)c(Cl)c2)o1)C(=O)N1CCCC1 | 1.06% (inactive) |
| O=C1NC(=Nc2ccc(Cl)cc2)SC1Cc1cccc(Cl)c1Cl (stereo not drawn) | 6.35% (active) |
| O=c1cc(CN2CCN(c3cccc(Cl)c3)CC2)c2cc3c(cc2o1)CCCC3 | 6.01% (active) |
| Cc1nnc(-c2ccc(Oc3ccc(C)c(C)c3)c([N+](=O)[O-])c2)o1 | -1.23% (inactive) |
| O=C(NCc1ccco1)C1CCCN(S(=O)(=O)c2cnc[nH]2)C1 (stereo not drawn) | -1.18% (inactive) |
| c1ccc2c(CSCc3nc4ccccc4[nH]3)cccc2c1 | -0.17% (inactive) |
| CSCCC(NC(=O)c1cc([N+](=O)[O-])cc([N+](=O)[O-])c1)c1nc2ccccc2[nH]1 (stereo not drawn) | -3.92% (inactive) |
| Cn1c(=O)c(Sc2ccc(Cl)cc2)c(O)c2ccccc21 | -2.5% (inactive) |
| CCN(CC)c1ccc([N+](=O)[O-])cc1C(=O)O | 0.59% (inactive) |
| Cc1[nH]n(-c2ccccc2)c(=O)c1/C=N/NC(=O)c1ccoc1C | -1.54% (inactive) |
| Cn1cc(C(=O)NCc2ccccc2F)cn1 | -0.72% (inactive) |
| COC(=O)CN1C(=S)N(c2ccccc2)C(=O)C1CC(=O)Nc1ccc(Cl)cc1 (stereo not drawn) | -1.37% (inactive) |

| SMILES | viability increase |
| --- | --- |
| CSCC[C@H](NC(=O)OC(C)(C)C)C(=O)N/N=C/c1cc2ccc(C)cc2nc1Cl | -3.12% (inactive) |
| CCN(CC)CCNCc1ccc(OCc2ccc(Cl)nc2)c(OC)c1 | 1.21% (inactive) |
| CCn1c(SCC(=O)Nc2ccc(C)cc2)nc2nc3c(cc2c1=O)CCCC3 | 0.07% (inactive) |
| COC(C(=O)NCc1ccccc1C)c1ccccc1 (stereo not drawn) | -0.37% (inactive) |
| Cc1ccc(C)c(NS(=O)(=O)c2ccc(OCC(=O)NCc3cccnc3)cc2)c1 | -4.52% (inactive) |
| CC(C)c1nnc(NC(=O)C2CCCN2S(=O)(=O)c2ccc(Cl)cc2)s1 (stereo not drawn) | -0.99% (inactive) |
| COCC(C)n1c(C)cc(C(=O)CSc2cc(C)c3ccccc3n2)c1C (stereo not drawn) | 0.22% (inactive) |
| Cc1cccc(-n2ncc3c(N4CCc5ccccc54)ncnc32)c1 | -0.96% (inactive) |
| COc1ccc(OCC(O)CNC(=O)Nc2ccc(Cl)cc2)cc1 (stereo not drawn) | 2.65% (inactive) |
| CCn1nc(C)c(NC(=O)/C=C/c2ccc(OC)c(COc3ccc(Br)cc3)c2)c1C | 3.69% (inactive) |
| Cc1ccc(O)c(-c2cc(C(=O)NCc3ccccc3)[nH]n2)c1 | -1.43% (inactive) |
| Cc1ccsc1C(=O)N/N=C/c1ccc([N+](=O)[O-])cc1 | 0.85% (inactive) |
| O=C(O)c1cccc(N=NN2CCCCCC2)c1 | -1.92% (inactive) |
| Cc1ccc(C(C[N+](=O)[O-])c2c(C)cc3ccccn23)cc1 (stereo not drawn) | -4.62% (inactive) |
| Cc1cccc(C(=O)Nc2ccc(CC(=O)O)cc2)c1 | -0.27% (inactive) |
| COc1cccc(/C=N/NC(=O)c2[nH]nc3c2CCc2ccccc2-3)c1O | -0.29% (inactive) |
| COc1cc(C(=S)NC2CCCCC2)ccc1O | -2.71% (inactive) |
| O=C(NCc1cccs1)C(=O)NCC1OCCCN1S(=O)(=O)c1ccc(F)cc1 (stereo not drawn) | -1.49% (inactive) |
| COc1ccc(/C=C/C(=O)Nc2ccc3c(c2)OCCO3)cc1OC | -2.17% (inactive) |
| Cc1cc(C(=O)OCC(=O)Nc2ccc(F)c(F)c2)c(C)o1 | 7.91% (active) |
| O=C1CCCC(O)=C1N=Nc1ccc2ncsc2c1 | -2.88% (inactive) |
| CN1/C(=C\C(=O)c2oc3ccccc3c2N)C(C)(C)c2ccccc21 | 5.19% (active) |

| SMILES | viability increase |
| --- | --- |
| C=CCNC(=O)c1ccccc1NC(=O)c1ccc(Cl)c(S(=O)(=O)Nc2cccc(C)c2C)c1 | 5.97% (active) |
| Cc1ccc(OCc2nnc(SC3CCc4ccccc4C3=O)n2C)cc1 (stereo not drawn) | 7.21% (active) |
| Cc1ccc(OCC(=O)OC(C)CN(C)Cc2ccccc2)cc1 (stereo not drawn) | -1.74% (inactive) |
| Cc1ccc(NC(=S)NCc2ccccc2Cl)c(C)c1 | -3.43% (inactive) |
| CC(O)c1nc2ccccc2n1Cc1ccc([N+](=O)[O-])cc1 (stereo not drawn) | -1.44% (inactive) |
| NC1=NC(=O)C(Cc2cccc(Cl)c2Cl)S1 (stereo not drawn) | -0.15% (inactive) |
| O=C(Cc1ccccc1)Nc1cccc(C(=O)N/N=C/c2ccco2)c1 | -0.32% (inactive) |
| O=C(N/N=C/c1ccc(Br)o1)c1cncc(Br)c1 | -1.78% (inactive) |
| O=C(COc1ccc2oc3c(c2c1)CCCC3)Nc1ccccn1 | 5.27% (active) |
| O=C(CSCc1ccc(Cl)cc1)N1CCCCC1 | 0.74% (inactive) |
| CC(=O)Cc1nsc(NC(=O)c2ccc(COc3ccc(C)cc3)o2)n1 | -0.06% (inactive) |
| O=C(COC(=O)Cc1ccc(F)cc1)Nc1cc(S(=O)(=O)N2CCOCC2)ccc1N1CCCC1 | 0.15% (inactive) |
| COc1cc(Cl)c(C)cc1NC(=O)COC(=O)c1cc(SC)ccc1Cl | -0.15% (inactive) |
| Cc1ccc(CSCC(N)C(=O)O)cc1 (stereo not drawn) | 1.44% (inactive) |
| Cc1ccccc1NC(=O)CNc1ccccc1N1CCCCC1 | -3.04% (inactive) |
| CCCc1ccc(-c2c(C)sc(NC(=O)c3ccnn3C)c2C#N)cc1 | -1.28% (inactive) |
| Cc1ccc2nc(SCc3cn4c(C)cc(C)nc4n3)[nH]c2c1 | 0% (inactive) |
| CC(C)CN(C(=O)CN1CCN(S(=O)(=O)c2ccccc2)CC1)c1c(N)n(CC(C)C)c(=O)[nH]c1=O | 0.86% (inactive) |
| O=C(c1ccco1)N1CCN=C1SCc1cccc(Cl)c1 | 1.42% (inactive) |
| COc1cc(NC(=S)NCCSc2ccc(C)cc2)cc(OC)c1 | -3.24% (inactive) |
| Cc1cccc2cc(CN(Cc3cccs3)C(c3nnnn3C3CCCC3)C(C)C)c(=O)[nH]c12 (stereo not drawn) | -3.53% (inactive) |
| COc1ccc(N2C(=O)C(CC(=O)Nc3ccc(F)cc3)N(CCc3cccs3)C2=O)cc1 (stereo not drawn) | 5.39% (active) |

| SMILES | viability increase |
| --- | --- |
| S=C(NCCc1ccccc1)NCc1ccccc1Cl | -1.54% (inactive) |
| CCOc1ccc(OCC)c(-c2c(=O)n(OCc3ccc(Cl)cc3)c3ccccc3[n+]2[O-])c1 | 7.22% (active) |
| COc1nc(N(C)C)nc(N2CC(=O)N(CCNS(=O)(=O)c3ccc(C)cc3)C2=N)n1 | -2.66% (inactive) |
| CC(NC(=O)COC(=O)C1CCN(S(=O)(=O)c2ccccc2C(F)(F)F)CC1)c1ccccc1 (stereo not drawn) | -1.86% (inactive) |
| COc1cc(C2C(N3C(=O)c4ccccc4C3=O)C(=O)N2c2ccc(C)c(C)c2)cc(OC)c1OC (stereo not drawn) | -3.6% (inactive) |
| COc1cccc(/C(C)=N/Nc2ncc(Cl)cc2Cl)c1 | -1% (inactive) |
| O=C(NCc1ccccc1Cl)C1CCC(CNc2c(N3CCCCC3)c(=O)c2=O)CC1 (stereo not drawn) | -1.61% (inactive) |
| Cc1c(C2=CCN(S(=O)(=O)c3ccc(Cl)cc3)CC2)c2ccccc2n1C | -0.07% (inactive) |
| O=C(Nc1ccn(Cc2ccc(F)cc2)n1)c1ccncc1 | 1.75% (inactive) |
| Cc1cc(C(=O)OCC(=O)c2c(N)n(C)c(=O)n(C)c2=O)c(C)o1 | -2.26% (inactive) |
| Cc1ccc(C2C3=C(Nc4[nH]n(-c5ccccc5)c(=O)c42)c2ccccc2C3=O)cc1 (stereo not drawn) | -0.43% (inactive) |
| CCN(C(=O)COC(=O)c1c(NC(C)=O)sc(C)c1C)C1CCS(=O)(=O)C1 (stereo not drawn) | -2.05% (inactive) |
| CCC(=O)N1CCN=C1SCc1ccc(F)cc1 | 5.28% (active) |
| COc1ccc(CC(=O)N2N=C(C)CC2(O)C(F)(F)F)cc1 (stereo not drawn) | -0.45% (inactive) |
| COc1ccc(-n2ncc3c(N4CCc5ccccc54)ncnc32)cc1 | -1.22% (inactive) |
| NC(=O)COc1ccc2c3c(c(=O)oc2c1)CCCCC3 | -0.34% (inactive) |
| Cc1ccc(C(=O)C(=S)N2CCOCC2)cc1 | -2% (inactive) |
| COc1ccc(-n2ncc3c(N4CCCc5ccccc54)ncnc32)cc1 | 10.8% (active) |
| C/C(=N/NC(=O)CSc1ccccn1)c1ccc([N+](=O)[O-])cc1 | 5.38% (active) |
| FC(F)(F)c1cc(-c2ccco2)nc(NCc2ccc(Cl)cc2)n1 | -0.53% (inactive) |
| CC1CCc2sc(C(=O)N/N=C/C3CCCCC3)cc2C1 (stereo not drawn) | -1.48% (inactive) |
| Cc1cccc(NC(=O)CSc2nc3c(c(=O)[nH]2)CCCC3)c1C | -0.17% (inactive) |
